Assay results published in ChEMBL document CHEMBL2218924, “A broad activity screen in support of a chemogenomic map for kinase signalling research and drug discovery” (Biochem J, 2013).

Legend:
[1] = target: Insulin-like growth factor 1 receptor (Homo sapiens) (UniProt P08069); conditions: at 10 µM
[2] = target: T1, Protein kinase C zeta type (Homo sapiens) (UniProt Q05513); conditions: at 10 µM
T1 sequence (whole entry): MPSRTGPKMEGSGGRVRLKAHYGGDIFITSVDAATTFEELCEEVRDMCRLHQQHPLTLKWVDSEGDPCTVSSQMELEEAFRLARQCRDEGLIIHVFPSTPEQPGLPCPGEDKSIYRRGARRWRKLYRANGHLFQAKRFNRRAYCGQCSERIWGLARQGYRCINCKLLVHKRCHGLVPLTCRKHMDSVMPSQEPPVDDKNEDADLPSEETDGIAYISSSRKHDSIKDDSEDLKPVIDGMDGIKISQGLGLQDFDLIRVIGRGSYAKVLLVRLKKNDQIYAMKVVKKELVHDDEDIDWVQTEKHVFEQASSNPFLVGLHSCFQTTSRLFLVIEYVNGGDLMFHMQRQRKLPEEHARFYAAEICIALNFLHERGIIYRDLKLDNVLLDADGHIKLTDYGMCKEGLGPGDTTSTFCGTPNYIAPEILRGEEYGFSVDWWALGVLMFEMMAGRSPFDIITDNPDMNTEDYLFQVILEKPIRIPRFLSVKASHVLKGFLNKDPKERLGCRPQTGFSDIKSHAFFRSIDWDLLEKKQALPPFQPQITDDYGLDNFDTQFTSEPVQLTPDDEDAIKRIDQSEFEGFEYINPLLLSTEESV

[3] = target: Protein kinase C theta type (Homo sapiens) (UniProt Q04759); conditions: at 1 µM
[4] = target: Protein kinase C theta type (Homo sapiens) (UniProt Q04759); conditions: at 10 µM
[5] = target: T2, Protein kinase C iota type (Homo sapiens) (UniProt P41743); conditions: at 1 µM
T2 sequence (whole entry): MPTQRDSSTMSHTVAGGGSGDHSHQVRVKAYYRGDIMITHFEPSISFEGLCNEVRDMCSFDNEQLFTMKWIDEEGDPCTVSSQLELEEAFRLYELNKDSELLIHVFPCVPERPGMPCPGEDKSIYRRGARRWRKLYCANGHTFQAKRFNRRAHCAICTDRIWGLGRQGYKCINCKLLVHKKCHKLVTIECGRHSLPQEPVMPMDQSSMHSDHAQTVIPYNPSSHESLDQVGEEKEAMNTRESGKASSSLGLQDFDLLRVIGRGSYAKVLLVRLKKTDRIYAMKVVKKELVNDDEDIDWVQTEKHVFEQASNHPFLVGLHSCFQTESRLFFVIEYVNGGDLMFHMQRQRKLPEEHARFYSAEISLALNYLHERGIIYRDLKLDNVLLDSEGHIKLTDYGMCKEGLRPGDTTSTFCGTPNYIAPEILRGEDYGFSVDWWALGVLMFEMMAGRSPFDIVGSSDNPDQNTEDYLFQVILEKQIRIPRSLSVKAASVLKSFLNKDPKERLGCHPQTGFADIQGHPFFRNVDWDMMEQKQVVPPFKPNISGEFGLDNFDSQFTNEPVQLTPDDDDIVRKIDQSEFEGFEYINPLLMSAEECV

[6] = target: T3, Serine/threonine-protein kinase D1 (Homo sapiens) (UniProt Q15139); conditions: at 1 µM
T3 sequence (whole entry): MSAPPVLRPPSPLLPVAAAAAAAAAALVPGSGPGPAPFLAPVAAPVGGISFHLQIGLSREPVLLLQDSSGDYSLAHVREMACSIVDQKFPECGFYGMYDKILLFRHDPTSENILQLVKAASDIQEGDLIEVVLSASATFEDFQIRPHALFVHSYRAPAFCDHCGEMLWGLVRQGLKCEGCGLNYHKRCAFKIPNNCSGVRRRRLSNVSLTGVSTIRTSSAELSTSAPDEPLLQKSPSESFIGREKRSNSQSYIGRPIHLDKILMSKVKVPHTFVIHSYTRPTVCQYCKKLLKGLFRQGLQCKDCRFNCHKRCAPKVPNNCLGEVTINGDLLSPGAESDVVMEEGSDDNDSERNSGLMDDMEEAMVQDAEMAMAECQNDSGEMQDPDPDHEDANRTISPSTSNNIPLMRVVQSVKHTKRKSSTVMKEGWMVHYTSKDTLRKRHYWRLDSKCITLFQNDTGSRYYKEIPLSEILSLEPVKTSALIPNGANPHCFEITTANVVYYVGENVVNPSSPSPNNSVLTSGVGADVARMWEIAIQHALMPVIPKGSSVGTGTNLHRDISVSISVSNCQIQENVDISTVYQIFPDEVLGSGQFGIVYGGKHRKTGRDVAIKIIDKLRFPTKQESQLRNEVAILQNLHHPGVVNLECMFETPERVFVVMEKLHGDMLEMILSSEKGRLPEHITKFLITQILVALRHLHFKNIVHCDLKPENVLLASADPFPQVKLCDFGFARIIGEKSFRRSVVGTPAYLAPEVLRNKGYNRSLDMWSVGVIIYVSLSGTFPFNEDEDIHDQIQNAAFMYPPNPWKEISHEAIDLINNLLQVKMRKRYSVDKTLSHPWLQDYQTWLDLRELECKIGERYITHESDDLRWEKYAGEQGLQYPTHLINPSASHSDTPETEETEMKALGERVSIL

[7] = target: T3, Serine/threonine-protein kinase D1 (Homo sapiens); conditions: at 10 µM
[8] = target: T4, Serine/threonine-protein kinase D2 (Homo sapiens) (UniProt Q9BZL6); conditions: at 1 µM
T4 sequence (whole entry): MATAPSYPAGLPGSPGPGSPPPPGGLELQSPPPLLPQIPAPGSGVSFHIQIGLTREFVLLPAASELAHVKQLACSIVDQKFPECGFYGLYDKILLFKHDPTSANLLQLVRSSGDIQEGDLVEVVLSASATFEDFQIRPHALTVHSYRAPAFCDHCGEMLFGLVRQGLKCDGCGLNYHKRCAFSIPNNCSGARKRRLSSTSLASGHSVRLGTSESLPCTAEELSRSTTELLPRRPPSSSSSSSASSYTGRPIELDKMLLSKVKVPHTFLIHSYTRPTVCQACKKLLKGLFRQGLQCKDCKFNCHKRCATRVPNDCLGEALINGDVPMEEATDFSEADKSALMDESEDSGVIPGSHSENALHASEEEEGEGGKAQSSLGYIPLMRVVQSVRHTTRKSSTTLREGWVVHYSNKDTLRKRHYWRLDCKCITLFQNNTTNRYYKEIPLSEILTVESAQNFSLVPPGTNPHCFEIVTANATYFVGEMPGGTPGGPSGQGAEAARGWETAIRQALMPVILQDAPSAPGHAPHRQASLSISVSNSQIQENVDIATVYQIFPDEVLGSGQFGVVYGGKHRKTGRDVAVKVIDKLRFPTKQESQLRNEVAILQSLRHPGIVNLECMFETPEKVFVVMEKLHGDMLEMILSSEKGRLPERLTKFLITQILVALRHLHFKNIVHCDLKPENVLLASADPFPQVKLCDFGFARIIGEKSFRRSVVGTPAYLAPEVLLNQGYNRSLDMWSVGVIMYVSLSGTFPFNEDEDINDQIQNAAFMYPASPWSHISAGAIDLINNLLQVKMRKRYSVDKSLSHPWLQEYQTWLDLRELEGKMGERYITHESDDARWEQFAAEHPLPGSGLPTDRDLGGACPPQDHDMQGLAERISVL

[9] = target: T4, Serine/threonine-protein kinase D2 (Homo sapiens); conditions: at 10 µM
[10] = target: T5, cGMP-dependent protein kinase 1 (Homo sapiens) (UniProt Q13976); conditions: at 1 µM
T5 sequence (whole entry): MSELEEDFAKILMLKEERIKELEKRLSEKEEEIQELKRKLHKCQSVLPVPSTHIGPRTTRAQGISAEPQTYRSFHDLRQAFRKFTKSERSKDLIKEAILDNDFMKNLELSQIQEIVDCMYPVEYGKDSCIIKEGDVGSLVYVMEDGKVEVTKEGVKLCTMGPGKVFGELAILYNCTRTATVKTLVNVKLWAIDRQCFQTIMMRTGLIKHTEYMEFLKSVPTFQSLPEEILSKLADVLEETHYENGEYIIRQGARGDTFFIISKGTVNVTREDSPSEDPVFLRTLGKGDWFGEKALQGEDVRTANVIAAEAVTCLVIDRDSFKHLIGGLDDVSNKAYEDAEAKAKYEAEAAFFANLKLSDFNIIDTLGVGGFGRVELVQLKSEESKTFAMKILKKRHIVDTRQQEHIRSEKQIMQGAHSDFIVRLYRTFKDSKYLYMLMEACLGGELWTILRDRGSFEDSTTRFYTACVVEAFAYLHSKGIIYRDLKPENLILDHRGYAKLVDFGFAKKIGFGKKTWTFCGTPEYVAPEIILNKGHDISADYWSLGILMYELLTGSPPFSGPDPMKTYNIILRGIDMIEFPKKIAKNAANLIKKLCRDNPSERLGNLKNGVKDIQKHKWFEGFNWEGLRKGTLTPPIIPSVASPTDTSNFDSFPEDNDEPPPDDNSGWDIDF

[11] = target: T5, cGMP-dependent protein kinase 1 (Homo sapiens); conditions: at 1 µM; remark: listed apart in the source
[12] = target: T5, cGMP-dependent protein kinase 1 (Homo sapiens); conditions: at 10 µM
[13] = target: T6, MAP kinase-activated protein kinase 5 (Homo sapiens) (UniProt Q8IW41); conditions: at 1 µM
T6 sequence (whole entry): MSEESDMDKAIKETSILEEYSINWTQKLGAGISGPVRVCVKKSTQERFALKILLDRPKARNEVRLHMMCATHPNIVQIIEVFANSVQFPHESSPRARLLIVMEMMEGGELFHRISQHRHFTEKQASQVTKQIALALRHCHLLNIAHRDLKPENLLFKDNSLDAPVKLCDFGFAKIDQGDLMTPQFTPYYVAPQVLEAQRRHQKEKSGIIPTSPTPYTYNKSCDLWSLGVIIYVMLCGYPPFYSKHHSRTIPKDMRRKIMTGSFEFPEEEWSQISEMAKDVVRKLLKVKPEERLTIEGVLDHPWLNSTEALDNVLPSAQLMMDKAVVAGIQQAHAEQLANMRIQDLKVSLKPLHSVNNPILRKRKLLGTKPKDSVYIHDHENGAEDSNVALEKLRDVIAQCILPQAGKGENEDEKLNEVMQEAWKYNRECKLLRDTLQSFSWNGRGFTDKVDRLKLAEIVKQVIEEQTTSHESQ

[14] = target: T6, MAP kinase-activated protein kinase 5 (Homo sapiens); conditions: at 10 µM
[15] = target: Serine/threonine-protein kinase N2 (Homo sapiens) (UniProt Q16513); conditions: at 1 µM
[16] = target: Serine/threonine-protein kinase N2 (Homo sapiens) (UniProt Q16513); conditions: at 10 µM
[17] = target: Protein kinase C eta type (Homo sapiens) (UniProt P24723); conditions: at 1 µM
[18] = target: Protein kinase C eta type (Homo sapiens) (UniProt P24723); conditions: at 10 µM
[19] = target: T2, Protein kinase C iota type (Homo sapiens); conditions: at 10 µM
[20] = target: T5, cGMP-dependent protein kinase 1 (Homo sapiens); conditions: at 10 µM; remark: listed apart in the source

Chain of Protein kinase C theta type (Homo sapiens) (Q04759 whole entry, looked up): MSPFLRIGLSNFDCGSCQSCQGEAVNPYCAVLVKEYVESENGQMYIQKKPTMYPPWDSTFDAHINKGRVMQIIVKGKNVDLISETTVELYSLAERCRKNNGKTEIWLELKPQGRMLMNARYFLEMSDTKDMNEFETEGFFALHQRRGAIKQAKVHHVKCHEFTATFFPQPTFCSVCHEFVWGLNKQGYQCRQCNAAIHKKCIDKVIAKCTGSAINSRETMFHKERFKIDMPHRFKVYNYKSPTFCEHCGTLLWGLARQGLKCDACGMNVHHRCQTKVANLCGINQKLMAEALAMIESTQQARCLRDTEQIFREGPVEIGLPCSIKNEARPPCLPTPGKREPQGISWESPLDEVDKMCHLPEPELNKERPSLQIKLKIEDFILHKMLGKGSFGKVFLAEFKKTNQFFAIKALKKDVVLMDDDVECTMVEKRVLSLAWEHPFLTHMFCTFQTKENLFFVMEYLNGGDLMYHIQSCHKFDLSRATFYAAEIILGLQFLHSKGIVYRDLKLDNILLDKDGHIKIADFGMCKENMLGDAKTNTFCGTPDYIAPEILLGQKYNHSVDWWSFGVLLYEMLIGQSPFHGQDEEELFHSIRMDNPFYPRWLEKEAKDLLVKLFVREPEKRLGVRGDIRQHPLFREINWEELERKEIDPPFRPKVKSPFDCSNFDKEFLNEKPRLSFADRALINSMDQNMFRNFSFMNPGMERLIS
Chain of Serine/threonine-protein kinase N2 (Homo sapiens) (Q16513 whole entry, looked up): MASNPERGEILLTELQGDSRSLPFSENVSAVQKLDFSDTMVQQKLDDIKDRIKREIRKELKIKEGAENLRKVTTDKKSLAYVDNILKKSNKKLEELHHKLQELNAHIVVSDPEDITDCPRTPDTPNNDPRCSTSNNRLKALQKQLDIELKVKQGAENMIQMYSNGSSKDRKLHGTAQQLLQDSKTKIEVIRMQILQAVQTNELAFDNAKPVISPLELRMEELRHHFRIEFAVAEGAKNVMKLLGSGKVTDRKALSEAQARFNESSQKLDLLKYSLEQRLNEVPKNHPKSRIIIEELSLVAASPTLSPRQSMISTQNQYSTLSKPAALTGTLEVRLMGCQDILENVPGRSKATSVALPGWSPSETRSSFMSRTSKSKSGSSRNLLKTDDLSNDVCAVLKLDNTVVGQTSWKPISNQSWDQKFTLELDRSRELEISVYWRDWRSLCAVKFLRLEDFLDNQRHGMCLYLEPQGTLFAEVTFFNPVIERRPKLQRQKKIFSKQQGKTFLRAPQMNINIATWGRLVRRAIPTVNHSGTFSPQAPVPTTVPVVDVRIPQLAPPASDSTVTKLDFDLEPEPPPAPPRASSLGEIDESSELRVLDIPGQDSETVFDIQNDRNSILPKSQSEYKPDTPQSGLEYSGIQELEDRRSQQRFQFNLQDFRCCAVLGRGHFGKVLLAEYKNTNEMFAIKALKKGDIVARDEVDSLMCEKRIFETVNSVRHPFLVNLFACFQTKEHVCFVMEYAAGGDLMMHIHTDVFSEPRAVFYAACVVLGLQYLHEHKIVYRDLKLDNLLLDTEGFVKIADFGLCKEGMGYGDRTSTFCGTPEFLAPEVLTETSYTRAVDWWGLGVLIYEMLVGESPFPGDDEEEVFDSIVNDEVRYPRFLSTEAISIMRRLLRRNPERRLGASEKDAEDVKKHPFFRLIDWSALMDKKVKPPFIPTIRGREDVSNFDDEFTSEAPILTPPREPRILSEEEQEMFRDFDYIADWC
Chain of Insulin-like growth factor 1 receptor (Homo sapiens) (P08069 31-736 limits assumed): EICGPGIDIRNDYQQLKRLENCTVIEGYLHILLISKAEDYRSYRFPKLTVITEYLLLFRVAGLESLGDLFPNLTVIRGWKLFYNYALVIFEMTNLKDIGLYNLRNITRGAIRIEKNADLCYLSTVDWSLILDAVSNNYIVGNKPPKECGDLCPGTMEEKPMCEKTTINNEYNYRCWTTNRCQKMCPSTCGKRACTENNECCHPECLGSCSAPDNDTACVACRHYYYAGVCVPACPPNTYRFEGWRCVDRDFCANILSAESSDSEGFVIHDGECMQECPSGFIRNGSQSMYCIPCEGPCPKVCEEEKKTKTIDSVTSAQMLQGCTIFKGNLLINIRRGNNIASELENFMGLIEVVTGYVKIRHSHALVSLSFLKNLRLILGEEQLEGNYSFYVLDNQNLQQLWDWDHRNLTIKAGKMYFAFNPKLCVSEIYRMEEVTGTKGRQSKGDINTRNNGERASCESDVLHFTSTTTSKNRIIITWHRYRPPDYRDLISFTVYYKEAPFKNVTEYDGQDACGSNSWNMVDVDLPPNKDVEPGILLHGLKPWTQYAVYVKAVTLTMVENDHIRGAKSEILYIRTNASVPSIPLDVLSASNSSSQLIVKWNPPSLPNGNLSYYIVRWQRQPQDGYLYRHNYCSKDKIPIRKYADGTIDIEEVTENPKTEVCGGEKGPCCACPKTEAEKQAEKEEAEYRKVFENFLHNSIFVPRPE
Chain of Insulin-like growth factor 1 receptor (Homo sapiens) (P08069 741-1367 limits assumed): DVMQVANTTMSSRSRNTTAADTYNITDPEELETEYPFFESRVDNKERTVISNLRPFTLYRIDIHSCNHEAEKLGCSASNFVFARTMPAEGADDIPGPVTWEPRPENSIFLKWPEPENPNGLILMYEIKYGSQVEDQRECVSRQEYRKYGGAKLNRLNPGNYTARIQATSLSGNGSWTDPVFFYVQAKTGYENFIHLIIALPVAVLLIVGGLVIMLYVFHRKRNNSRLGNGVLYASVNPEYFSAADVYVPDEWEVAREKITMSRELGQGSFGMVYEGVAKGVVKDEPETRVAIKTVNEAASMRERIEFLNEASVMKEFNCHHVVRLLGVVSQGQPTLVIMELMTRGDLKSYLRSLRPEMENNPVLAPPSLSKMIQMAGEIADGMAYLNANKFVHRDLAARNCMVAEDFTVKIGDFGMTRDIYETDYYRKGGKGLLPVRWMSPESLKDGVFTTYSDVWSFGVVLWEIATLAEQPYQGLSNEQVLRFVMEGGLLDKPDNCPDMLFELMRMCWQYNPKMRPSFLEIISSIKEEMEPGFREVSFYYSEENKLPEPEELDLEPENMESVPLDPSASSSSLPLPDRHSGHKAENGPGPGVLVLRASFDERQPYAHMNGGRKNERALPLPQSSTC
Chain of Protein kinase C eta type (Homo sapiens) (P24723 whole entry): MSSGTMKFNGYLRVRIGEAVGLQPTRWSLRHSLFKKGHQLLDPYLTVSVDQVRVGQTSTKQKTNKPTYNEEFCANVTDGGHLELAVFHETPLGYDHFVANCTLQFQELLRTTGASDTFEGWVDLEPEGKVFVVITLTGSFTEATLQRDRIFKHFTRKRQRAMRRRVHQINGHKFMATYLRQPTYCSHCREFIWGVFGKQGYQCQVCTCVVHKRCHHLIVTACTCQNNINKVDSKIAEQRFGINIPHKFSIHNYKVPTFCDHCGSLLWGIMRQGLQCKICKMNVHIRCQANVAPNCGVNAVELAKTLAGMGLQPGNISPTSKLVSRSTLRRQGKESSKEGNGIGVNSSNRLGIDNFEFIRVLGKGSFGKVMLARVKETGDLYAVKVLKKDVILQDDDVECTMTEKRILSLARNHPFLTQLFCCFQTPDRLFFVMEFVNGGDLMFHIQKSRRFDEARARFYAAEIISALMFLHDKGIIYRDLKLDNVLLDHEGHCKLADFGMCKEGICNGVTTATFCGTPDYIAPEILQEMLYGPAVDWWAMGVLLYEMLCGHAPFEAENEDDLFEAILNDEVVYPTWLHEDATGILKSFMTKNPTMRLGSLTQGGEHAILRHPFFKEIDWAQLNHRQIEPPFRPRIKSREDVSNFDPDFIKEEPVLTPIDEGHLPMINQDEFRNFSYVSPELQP

Compound	residual activity [1]	residual activity [2]	residual activity [3]	residual activity [4]	residual activity [5]	residual activity [6]	residual activity [7]	residual activity [8]	residual activity [9]	residual activity [10]	residual activity [11]	residual activity [12]	residual activity [13]	residual activity [14]	residual activity [15]	residual activity [16]	residual activity [17]	residual activity [18]	residual activity [19]	residual activity [20]
CC(C)(C)c1cc(C=C(C#N)C#N)cc(Br)c1O	101%	101%	103%	75%	107% (inactive)	98%	117%	100%	105%	107%	66%	60%	107%	65%	104%	117%				
O=C1Nc2ccc3ncsc3c2/C1=C/c1c[nH]cn1	68%	53%	49%	10%	85% (inactive)	5%	4%	30%	3%	13%	7%	1%	49%	18%	4%	2%	23%	5%	73%	2%
O=c1[nH]c2ccccc2n1C1CCN(Cc2ccc(-c3nc4cc5[nH]cnc5cc4nc3-c3ccccc3)cc2)CC1	39%	97%	104%	109%	87% (inactive)	96%	97%	100%	108%	108%	86%	97%	75%	37%	112%	115%	120%	83%	90%	110%
N/C(=N\[N+](=O)[O-])N/N=C\c1ccc(-c2cccc([N+](=O)[O-])c2)o1	76%	98%															84%	83%		
COc1cc(OC)c(/C=C2\C(=O)Nc3ccccc32)c(OC)c1	133%		85%	90%		84%	90%	108%	105%	97%	83%	73%			99%	87%	94%	94%		108%
O=[N+]([O-])/C=C/c1ccc2c(c1)OCO2	121%	114%	95%	93%	93% (inactive)	91%	88%	105%	105%	107%	101%	90%	85%	70%	102%	107%	100%	72%	76%	106%
COc1ccc2c(c[n+](C)c3c4cc5c(cc4ccc23)OCO5)c1OC	131%	75%	90%	66%	98% (inactive)	110%	61%				92%	87%	84%	52%		92%			81%	92%
O=C1NC(=O)c2c1c1c3ccccc3n3c1c1c2c2ccccc2n1C1CCC3O1			7%	13%		87%	49%	92%	90%	84%	76%	74%			47%	25%	89%	81%		73%
